# Screens as filed in PubChem.
# DAT uptake mod = modulates human dopamine transporter uptake under cocaine | Q01959 | LLC-PK1 hDAT cells, [14C]-dopamine uptake with cocaine IC80; actives deviate in either direction | B-score at 10 µM | 1.3% of 110,000 active | AID 449768;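 active = Z score or B-score, a plate-position-corrected score, falls beyond the plate's 99.7% confidence bounds, in either direction; inactive = both scores lie inside the 99.7% bounds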;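 also: scored against the spread of the other compound wells on the same plate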
# CYP2C19 inhib = human CYP2C19 inhibition. CYP2C19 Supersomes, luciferin-H EGE luminescence, 30 min. inhibition, % at 5 µM. 21% of 96,000 active. AID 778;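 active = CYP2C19 inhibition above a set limit at 5 µM in the primary screen, cut at about 50% in these data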;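 also: plate controls were negative control wells for no effect and 2.5 mM tranylcypromine positive control for full effect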
# Target sequence (P33261 whole entry, looked up): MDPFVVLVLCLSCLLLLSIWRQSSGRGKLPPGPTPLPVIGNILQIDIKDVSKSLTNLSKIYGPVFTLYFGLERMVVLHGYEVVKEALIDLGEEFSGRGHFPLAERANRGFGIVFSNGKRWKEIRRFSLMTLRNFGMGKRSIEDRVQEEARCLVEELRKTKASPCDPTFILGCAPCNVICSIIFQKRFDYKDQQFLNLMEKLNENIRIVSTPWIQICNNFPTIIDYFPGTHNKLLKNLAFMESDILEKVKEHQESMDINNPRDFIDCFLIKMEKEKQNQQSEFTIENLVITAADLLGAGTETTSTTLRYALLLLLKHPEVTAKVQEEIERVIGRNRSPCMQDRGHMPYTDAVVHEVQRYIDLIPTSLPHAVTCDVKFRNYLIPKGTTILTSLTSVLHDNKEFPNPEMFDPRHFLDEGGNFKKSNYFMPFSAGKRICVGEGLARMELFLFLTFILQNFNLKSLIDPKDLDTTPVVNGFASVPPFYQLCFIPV
# CYP2C9 activ = activators of human CYP2C9; P11712; recombinant CYP2C9, luciferin-H conversion, luminescence; hits give high values; factor 1 = untreated enzyme, 0 = blocked; activation factor at 5 µM; 1.4% of 96,000 active; AID 1024;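 active = activation factor of 2 or more for CYP2C9 at a 5 µM dose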;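 also: 0 = sulfaphenazole-blocked wells and 1 = vehicle-only wells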
# CYP2C9 inhib = human CYP2C9 inhibition; inhibition, % at 5 µM; P11712; CYP2C9 Supersomes, luciferin-H conversion, luminescence; 20% of 96,000 active;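 active = blocking of liver enzyme CYP2C9 beyond about 50% at 5 µM, limit read from the data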
# CYP2C19 activ = increases human CYP2C19 enzyme activity. activation factor at 5 µM. 96,000 tested, under 10 active. P33261. recombinant CYP2C19, luciferin-H EGE luminescence; hits give high values; 0 = fully inhibited enzyme, 1 = untreated enzyme. AID 1025;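 active = activation factor of at least 2 at 5 µM in the primary screen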;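 also: 0 = wells with 2.5 mM tranylcypromine and 1 = vehicle-only wells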
# D1 allo mod = D1 dopamine receptor (human) allosteric modulation | 5.9% of 58,000 active | P21728 | AID 641 | HEK293 D1, CRE-luciferase, dopamine EC30 potentiation; actives deviate in either direction | B-score at 10 µM;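 active = luminescence count or its row- and column-corrected plate score outside the 99.7% band of the plate's sample wells, on either side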
# Starred values were filed as active, the others as inactive; / = no result given. A selection: hits, their analogues and other compounds. The true share with any hit is near 28%.
SMILES,DAT uptake mod,CYP2C19 inhib,CYP2C9 activ,CYP2C9 inhib,CYP2C19 activ,D1 allo mod
COc1ccccc1Nc1ccc(C(=O)NC2CCCCC2)cn1,0.95,24,2*,-97,0.8,/
O=C(Cn1ccsc1=NC(=O)C(F)(F)F)c1ccccc1,-0.072,57*,0.6,35,0.4,/
CCOC(=O)c1cnc(SC)nc1Nc1cccc2ccccc12,-0.54,/,/,/,/,/
CCCOc1ncnc2c1[nH]c1ccccc12,/,22,0.8,18,0.8,/
COC(=O)c1cc(C#N)c(Oc2ccc(F)cc2)nc1C,-0.66,54*,1,1,0.5,/
CC(C)c1nc(SCC(=O)N2CCCc3ccccc32)c2c(=O)n(C)c(=O)n(C)c2n1,-0.3,-13,0.7,33,1.1,/
COc1ccc(-c2cc(C(=O)N3CCN(c4ccccc4)CC3)c3ccccc3n2)cc1OC,1.4,89*,0.1,93*,0.1,/
c1cncc(CNc2nc(N3CCOCC3)nc(N3CCOCC3)n2)c1,0.31,37,0.9,11,0.6,0.74
O=C(Nc1ccon1)c1cccc(S(=O)(=O)N2CCCC2)c1,0.58,34,0.8,16,0.7,-1.4
COc1ccc(C2CC(c3cc(Br)ccc3F)n3nnnc3N2)cc1 (stereo not drawn),-1.1,38,0.4,64*,0.6,0.7
COc1ccc(C2CC(O)(C(C)(C)O)NO2)cc1 (stereo not drawn),-0.48,6,0.9,13,0.9,-1.1
O=C(CC1C(=O)N(c2ccc(Cl)cc2)C(=S)N1CCc1ccncc1)Nc1ccc(F)cc1 (stereo not drawn),0.016,85*,0,95*,0.2,/
CC(C)(C)C(=O)Nc1ccc(Oc2ccc3c(c2)C(=O)N(c2ccc(O)cc2)C3=O)cc1,0.65,32,0.7,33,0.7,/
Cc1ccc(C(=O)N2CCN(c3ccc(Cl)cc3)CC2)cc1,1.2,54*,0.5,51*,0.5,-0.89
Cc1cc(-c2nn3c(C)nnc3s2)ccc1NC(=O)C(C)(C)C,-0.38,/,/,/,/,-2.7
CCOC(=O)C(=CNc1cc(C)nn1-c1ccc(Cl)cc1)C(=O)OCC,0.02,71*,0.2,77*,0.3,/
CC(NC(=O)C(c1ccccc1)c1ccccc1)C(=O)O (stereo not drawn),-0.65,-6,0.9,11,1.1,/
COc1cccc(-c2nn(-c3ccccc3)cc2/C=C\C(=O)c2cccs2)c1,0.69,33,0.4,58*,0.7,/
COc1cc(C(=O)NCc2cccc3ccccc23)ccc1OCc1ccccc1,1.1,22,0.3,69*,0.8,/
O=C(c1cc2ccccc2oc1=O)N1CCN(Cc2ccc3c(c2)OCO3)CC1,0.84,24,1.2,-20,0.8,-0.86
CCC(=O)NC(c1cccc([N+](=O)[O-])c1)c1c(OC(C)=O)ccc2ccccc12 (stereo not drawn),2.1,/,/,/,/,/
COc1cccc(C2=NOC(C(=O)Nc3ccc(C(C)=O)cc3)C2)c1 (stereo not drawn),1.3,16,0.8,22,0.8,0.57
Cc1occc1-c1nnc(SCC(=O)NCc2ccco2)n1CC(C)C,0.12,6,1.2,-18,0.9,-0.022
CCC(C)(C)n1nnnc1C(c1cc2ccc(OC)cc2[nH]c1=O)N1CCc2ccccc21 (stereo not drawn),1.1,54*,0,98*,0.5,0.11
CC(C(=O)N1c2ccccc2Sc2ccccc21)n1nnc(-c2cccs2)n1 (stereo not drawn),-0.52,51*,0.2,83*,0.5,1
SMILES,DAT uptake mod,CYP2C19 inhib,CYP2C9 activ,CYP2C9 inhib,CYP2C19 activ,D1 allo mod
CCOC(=O)c1c(OCC)[nH]c2ccc(O)cc12,-0.85,-3,1.6,-62,1,/
CC1CCCN(C(=O)c2ccc3c(c2NCCO)C(=O)c2ccccc2C3=O)C1 (stereo not drawn),1.8,59*,0.6,35,0.4,/
Nc1ccc(C(=O)Nc2nc3ccccc3s2)cc1,0.42,0,0.6,36,1,-6.6*
C=CCOc1ccc(CN(C)CC(=O)N(CC(C)C)c2c(N)n(CC(C)C)c(=O)[nH]c2=O)cc1,-0.53,18,0.8,18,0.8,/
O=C(NCCOc1nc(N2CCCCC2)nc(N2CCOCC2)n1)Nc1ccccc1,0.82,38,0.3,69*,0.6,-0.023
CCCOc1ccc(Cc2nn[nH]n2)cc1,-1.5,51*,0.7,25,0.5,-0.058
COc1ccc2cc(CN(Cc3cccs3)Cc3nnnn3Cc3ccccc3)c(=O)[nH]c2c1,1.6,/,/,/,/,/
O=C(NNC1=C(C(=O)C(F)(F)F)CCC1)c1cccc(O)c1,0.96,/,/,/,/,/
CS(=O)(=O)N(Cc1ccccc1)c1ccc(C(=O)NC2CCCCC2O)cc1 (stereo not drawn),-0.9,52*,0.9,12,0.5,1.5
COC(=O)c1ccccc1NC(=O)C1CC(=O)N(c2ccc(C)c(C)c2)C1 (stereo not drawn),1.6,37,1.5,-54,0.6,/
COc1ccccc1/C=C/C=N/N1CCN(Cc2ccc(Cl)cc2)CC1,-0.28,52*,1.2,-19,0.5,/
C=CCSc1nc2sc(-c3ccccc3)cc2c(=O)n1N,-0.35,29,0.5,50*,0.7,/
CC(C)(C)N1CC(c2nc3ccccc3n2Cc2ccc(Cl)cc2)CC1=O (stereo not drawn),0.21,72*,0.1,93*,0.3,/
COC(=O)c1cc(OC)c(OC)cc1NC(=O)Nc1ccc(OC)cc1OC,-0.039,68*,0.2,84*,0.3,0.083
COc1cc(=O)[nH]c(SCc2c(F)c(F)c(F)c(F)c2F)n1,0.036,27,0.5,50*,0.7,-0.39
COc1cc(C(=O)N2CCN(C(=O)COc3ccc4ccccc4c3)CC2)cc(OC)c1OC,0.62,18,0.7,35,0.8,0.2
COc1ccc(C(=O)Nc2cccc(C(C)=O)c2)c(OC)c1OC,-0.36,63*,0.8,15,0.4,/
CC(C)(C)c1nnc2sc(SCC(=O)c3ccccc3)nn2c1=O,0.089,36,0.1,88*,0.6,-0.29
CCOc1ccc(C2C(C(=O)c3ccco3)=C(O)C(=O)N2CCCn2ccnc2)cc1 (stereo not drawn),0.61,6,0.5,49,0.9,-0.23
Cc1cccc(OCC(O)Cn2c(NCc3cccnc3)nc3c2c(=O)[nH]c(=O)n3C)c1 (stereo not drawn),0.2,4,0.7,25,1,-0.06
Cc1ccc(NC(=O)c2cc(N3CCOCC3)nc3ccccc23)cc1,0.018,4,0.6,36,1,/
CNc1nc2c(c(=O)[nH]c(=O)n2C)n1CCOC,-0.057,6,1,4,0.9,-0.43
O=C(c1ccc(F)cc1)N1CCN(c2cc(=O)[nH]nc2-c2ccccc2)CC1,0.48,-13,1.1,-15,1.1,/
COc1ccccc1C(=O)C1Nc2ccccc2-c2nnc(SC)nc2O1 (stereo not drawn),0.88,/,/,/,/,0.037
CN(C)c1nc(Oc2ccc(=O)[nH]n2)nc(N2CCCCC2)n1,0.11,9,0.8,19,0.9,-0.52
